Test results as given in the supplement of paper PMC10503962.

These molecules were tested on Trichuris muris adult worms (assay: mean motility score (Paragon pixel variance) of adult worms (arbitrary units); higher = more motile worms, i.e. less anthelmintic effect; extreme values may be limits of the assay). Settings: 100 µM; 24 h.
Summary of the method: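 Each drug was tested with three worms in three wells, run over three separate occasions and vehicle and positive controls included. The worms were single adult Trichuris muris from infected NOD SCID mice, held for 24 h at 37°C and 5% CO2 in 100 μL RPMI-1640 with antibiotics and drug at 100 μM (1% v/v DMSO) in 96-well plates. Motility score was derived by Paragon pixel-variance analysis of films from an automated phenotyping platform and averaged over replicate wells.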

| SMILES | mean motility score |
| --- | --- |
| CCc1c2c(nc3ccc(OC(=O)N4CCC(N5CCCCC5)CC4)cc13)-c1cc3c(c(=O)n1C2)COC(=O)[C@]3(O)CC [irinotecan] | 2280 |
| Nc1ccc(C(=O)Oc2ccccc2)c(O)c1 [phenyl aminosalicylate] | 1040 |
| C#C[C@]1(O)CC[C@H]2[C@@H]3CCc4cc(O)ccc4[C@H]3CC[C@@]21C [ethinyl estradiol] | 3320 |
| Cn1cnc2c1c(=O)[nH]c(=O)n2C [theobromine] | 859 |
| CC(C)N=c1cc2n(-c3ccc(Cl)cc3)c3ccccc3nc-2cc1Nc1ccc(Cl)cc1 [clofazimine] | 3290 |
| FC(F)(F)C(F)(F)C(F)(F)C(F)(F)C(F)(F)C(F)(F)C(F)(F)C(F)(F)Br [perflubron] | 1630 |
| C/C=C(/C(=C/C)c1ccc(O)cc1)c1ccc(O)cc1 [dienestrol] | 3590 |
| O=C(O)/C=C/C(=O)O [fumaric acid] | 3100 |
| CCn1nc(C(=O)O)c(=O)c2cc3c(cc21)OCO3 [cinoxacin] | 1110 |
| COc1ccc2cc(CCC(C)=O)ccc2c1 [nabumetone] | 2720 |
| COc1cc2nccc(Oc3ccc(NC(=O)NC4CC4)c(Cl)c3)c2cc1C(N)=O [lenvatinib] | 2500 |
| CCN(CC)CCOC(=O)c1ccc(N)cc1.Cl [procaine hydrochloride] | 3750 |
| Cc1ccc(C)c(OCCCC(C)(C)C(=O)O)c1 [gemfibrozil] | 3280 |
| C(=C\c1ccccc1)/CN1CCN(C(c2ccccc2)c2ccccc2)CC1 [cinnarizine] | 1640 |
| N=C(N)NC(=N)NCCc1ccccc1 [phenformin] | 4260 |
| COc1c2occc2cc2ccc(=O)oc12 [methoxsalen] | 4190 |
| CC1=NS(=O)(=O)c2cc(Cl)ccc2N1 [diazoxide] | 3260 |
| Cc1ccc(Nc2nccc(N(C)c3ccc4c(C)n(C)nc4c3)n2)cc1S(N)(=O)=O [pazopanib] | 1830 |
| COc1ccccc1N1CCN(CC(O)COc2cccc3ccccc23)CC1 (stereo not drawn) [naftopidil] | 3040 |

| SMILES | mean motility score |
| --- | --- |
| N[C@@H]1CONC1=O [cycloserine] | 3930 |
| CC(=O)O [acetic acid] | 2710 |
| CCOC(=O)Nc1ccc2c(c1)N(C(=O)CCN1CCOCC1)c1ccccc1S2.Cl [moricizine hydrochloride] | 5 |
| COc1cc2ncnc(Nc3ccc(F)c(Cl)c3)c2cc1OCCCN1CCOCC1 [gefitinib] | 1080 |
| CCc1cccc2c3c([nH]c12)C(CC)(CC(=O)O)OCC3 (stereo not drawn) [etodolac] | 2190 |
| CCCCOc1ccc(OCCCN2CCOCC2)cc1.Cl [pramoxine hydrochloride] | 1260 |
| CC(C)(C)c1ccc(C(O)CCCN2CCC(C(O)(c3ccccc3)c3ccccc3)CC2)cc1 (stereo not drawn) [terfenadine] | 1 |
| CC(=O)OCC(=O)[C@@]1(O)CC[C@H]2[C@@H]3CCC4=CC(=O)CC[C@]4(C)[C@H]3[C@@H](O)C[C@@]21C [hydrocortisone acetate] | 3080 |
| Oc1ncnc2[nH]ncc12 [allopurinol] | 4000 |
| O=C1c2ccccc2C(=O)C1c1ccccc1 [phenindione] | 4420 |
| Nc1ccn([C@H]2CC[C@@H](CO)O2)c(=O)n1 [zalcitabine] | 3920 |
| COC(=O)c1ccc2c(c1)NC(=O)/C2=C(\Nc1ccc(N(C)C(=O)CN2CCN(C)CC2)cc1)c1ccccc1 [nintedanib] | 3140 |
| O=C(COc1ccc(Cl)cc1)N1CCN(Cc2ccc3c(c2)OCO3)CC1 [fipexide] | 241 |
| CCOC(=O)C1=C(COCCN)NC(C)=C(C(=O)OC)C1c1ccccc1Cl (stereo not drawn) [amlodipine] | 8.67 |
| CN(Cc1cnc2nc(N)nc(N)c2n1)c1ccc(C(=O)N[C@@H](CCC(=O)O)C(=O)O)cc1 [methotrexate] | 3700 |
| O=C1CCc2ccc(OCCCCN3CCN(c4cccc(Cl)c4Cl)CC3)cc2N1 [aripiprazole] | 3030 |
| NCCS(=O)(=O)O [taurine] | 1780 |
| NS(=O)(=O)c1cc2c(cc1Cl)NCNS2(=O)=O [hydrochlorothiazide] | 3580 |
| C/C(=C\C(=O)OCCCCCCCCC(=O)O)C[C@@H]1OC[C@H](C[C@@H]2O[C@H]2[C@@H](C)[C@H](C)O)[C@@H](O)[C@H]1O [mupirocin] | 2520 |
